Measurements as given in PubChem BioAssay AID463173 (ICCB-Longwood Screening Facility, Harvard Medical School, 2010).
In all, about 52,000 compounds went through this assay and about 1,700 (3.3%) were called active. No stated cut-off is given here; in the data, active means survival mostly below about 52% (no sharp cut-off); inactive means mostly above about 56%. For the sample, actives were picked, then their nearest neighbours and some compounds at random.

System: Wild type
Experiment: growth inhibition of S. aureus wild type versus tarO mutant, primary screen, teichoic acid synthesis inhibitors, RN4220, OD600 (AID 463173)
Details: S. aureus RN4220 wild type/DeltatarO growth, OD600, 18 h, stronger effect = lower value, screened at 18.75 µg/mL (by protocol)

Compound	survival
Cc1ccc(Cn2nnc3sc4c(c3c2=O)CCC(C)C4)cc1 (centres undefined)	60% (inactive)
O=C(C1CCN(c2ncnc3c2nc2n3CCCCC2)CC1)N1CCN(c2ccc(F)cc2)CC1	-3% (active)
CCn1c(CN2CCCCC2)nc2cc(NC(=O)COc3ccccc3C(C)(C)C)ccc21	122% (inactive)
COc1nc(-c2ccc(C)cc2)ccc1-c1noc(-c2ccc(C(C)(C)C)cc2)n1	32% (inactive)
CCN(CC)CCNC(=O)c1ccc2c(=O)n3nc(Nc4cccc(Cl)c4C)sc3nc2c1	153% (inactive)
CCc1nnc2c(N3CCN(c4cccc(C(F)(F)F)c4)CC3)nc3ccccc3n12	120% (inactive)
CC(=O)N1c2c(cc(Br)cc2S(=O)(=O)N2CCN(c3cc(C)ccc3C)CC2)CC1C (centres undefined)	72% (inactive)
CCC1=Nc2cc(C(=O)NCCN(CC)CC)ccc2Sc2ccccc21	93% (inactive)
CS(=O)(=O)NCC(c1ccco1)N1CCN(c2ccccc2)CC1 (centres undefined)	83% (inactive)
Cc1ccccc1-c1nc(CN2CCCC(C(=O)NCc3ccc(Cl)cc3)C2)c(C)o1 (centres undefined)	68% (inactive)
c1ccc(Cn2nnnc2C(c2cccnc2)N2CCN(c3ccccc3)CC2)cc1 (centres undefined)	113% (inactive)
CCC(Sc1ncc(S(=O)(=O)c2ccc(Cl)cc2)c(=O)[nH]1)C(=O)Nc1ccc(OC)cc1 (centres undefined)	96% (inactive)
CCOc1ccccc1CNC(=O)Cn1c(-c2ccccc2)cc(C(C)=O)c1C	67% (inactive)
O=C(Nc1ccc(N2CCC(N3CCCCC3)CC2)c(C(=O)O)c1)c1ccccc1	70% (inactive)
CCOC(=O)c1c(Nc2cccc(C)c2)nnc(-c2ccccc2)c1-c1ccccc1	0% (active)
CCn1cc2nc(SCc3cccc(C(F)(F)F)c3)n(Cc3ccc(OC)cc3)c(=O)c2n1	71% (inactive)
COC(=O)c1cc(-c2ccccc2)sc1N	116% (inactive)
O=C(c1cc2ccccc2oc1=O)N1CCCCCC1	88% (inactive)
CCn1cnc2cc(NCc3ccc(N(C)C)cc3)ccc21	94% (inactive)
COc1ccc(C2C=C(c3ccc(Cl)c(Cl)c3)Nc3ncnn32)cc1 (centres undefined)	26% (inactive)
O=C(NCc1ccc(Cl)cc1)c1cc2c(s1)-c1ccccc1SC2	62% (inactive)
CCOCCc1nn2c(=O)cc(COC(=O)c3ccc(NC(=O)c4ccc(F)cc4)cc3)nc2s1	0% (active)
Cc1ccc(C(c2sc3nc(-c4ccco4)nn3c2O)N2CCN(Cc3ccccc3)CC2)cc1 (centres undefined)	121% (inactive)
CCC(=O)N1CCc2cc(Br)cc(S(=O)(=O)CCC(=O)NCCc3cccc(C)c3)c21	45% (inactive)

Compound	survival
CCOc1ccc(-n2c(=O)c3c(C)c(C(=O)N(C)C)sc3n(Cc3cc(C)ccc3C)c2=O)cc1	-3% (active)
O=C(NCC1CCN(Cc2cccc(Cl)c2)CC1)Nc1ccc(F)c(Cl)c1	14% (active)
COc1ccc(-c2c3c(=O)n(C)c(=O)n(C)c3c3c(C)nc4ccccc4n23)cc1	74% (inactive)
O=C1CC(c2ccccc2)Sc2ccccc2N1Cc1ccccc1F (centres undefined)	96% (inactive)
NC(=O)CSc1nc2ccc(NC(=O)COc3ccccc3)cc2s1	86% (inactive)
COc1ccccc1Cn1cc(C(=O)c2ccc(C)cc2)c(=O)c2cc(F)cc(F)c21	81% (inactive)
COc1ccc(CNC(=O)Cn2nc(N3CCN(c4ccccc4)CC3)ccc2=O)c(OC)c1	-4% (active)
CCCCN(C)CCCNC(=O)C1CCN(S(=O)(=O)CCC)CC1	77% (inactive)
O=C(Nc1cccc(Cl)c1)c1c(NC(=O)C(F)(F)F)sc2c1CCCC2	-2% (active)
CC1(C)CC(=O)c2cc(C(=O)Nc3ccc(Cl)cc3)c(=O)[nH]c2C1	71% (inactive)
Cc1nc(-c2ccc(C)c(N3CCN(C(=O)Nc4ccc(Br)cc4)CC3)c2)no1	-1% (active)
COc1cc(-c2nc(-c3cccc(Cl)c3)c(-c3ccccc3)[nH]2)cc(OC)c1OC	143% (inactive)
Cc1ccc(CNC(=O)CN(C)S(=O)(=O)c2ccc3c(c2)c(=O)n(C)c(=O)n3C)cc1	84% (inactive)
Cn1nnnc1SCCNCc1ccc(OCc2ccc(Cl)cc2)cc1	68% (inactive)
C=C(C)Cn1c(=O)c2c(nc3n2CCN3c2ccc(F)cc2)n(C)c1=O	85% (inactive)
CCOc1ccc(NC(=O)C(=O)NCCc2csc3nc(-c4ccccc4F)nn23)cc1	-3% (active)
COc1ccc(/C=C/C(=O)Nc2ccc(Cl)c(Cl)c2)cc1OC	5% (active)
CCOc1ccccc1Nc1sc(C(=O)c2ccc(Cl)cc2)c(N)c1S(=O)(=O)c1ccccc1	19% (inactive)
O=C(O)c1c(-c2ccccc2)oc2ccc(OCc3c(F)cccc3Cl)cc12	38% (inactive)
CCOC(=O)N1CCC(NC(=O)c2c(C)nn(-c3cccc(C)c3)c2-n2cccc2)CC1	85% (inactive)
COc1ccccc1NC(=O)c1cn(-c2ccccc2)nc1-c1ccccc1	81% (inactive)
CCOc1ccc(-c2c(C)nn3c(C)c(C(=O)Nc4cccc(Cl)c4C)cnc23)cc1OCC	67% (inactive)
COCCNc1ccc2cc(S(=O)(=O)N3CCCCC3)ccc2n1	56% (inactive)
O=C(NCCc1ccccc1)c1cc(-c2cccc(Cl)c2)on1	87% (inactive)

Compound	survival
Cc1ccc(NC(=O)CSc2nc3nc(C)c(Cc4ccccc4)c(C)n3n2)cc1	47% (inactive)
CCn1ccc2cc(S(=O)(=O)N3CCCN(C(=O)NCC(=O)OC)CC3)ccc21	128% (inactive)
COc1ccc(-n2c(-c3ccc(C)cc3)cc3c2CC(C)(C)CC3=O)c(OC)c1	96% (inactive)
COc1cc(NC(=O)C2CCN(c3cnc4ccccc4n3)CC2)cc(OC)c1OC	-6% (active)
CCOc1ccc(NC(=O)/C=C\C(=O)N(c2ccc(C(C)C)cc2)C(C(=O)NCc2ccco2)c2ccc(F)cc2)cc1 (centres undefined)	51% (inactive)
CCOc1ccccc1CNC(=O)c1cnn(-c2ccc(C)cc2)c1-n1cccc1	10% (active)
CCOC(=O)C1CCN(c2c(C(=O)c3ccc(OCC)cc3)cnc3ccc(OC)cc23)CC1	0% (active)
Cc1ccc(NC(=O)C(=O)NCC(c2ccc3c(c2)OCO3)N2CCOCC2)cc1C (centres undefined)	45% (inactive)
Cc1cccn2c(Nc3ccccc3)c(-c3cccs3)nc12	85% (inactive)
COc1ccc(NC(=O)C2CCN(S(=O)(=O)c3c(C)noc3/C=C/c3ccco3)CC2)cc1	128% (inactive)
COCCNC(=O)CSc1nnc(-c2ccc(OC)c(OC)c2)c(-c2ccc(OC)c(OC)c2)n1	68% (inactive)
CCc1ccc(-n2nc(C)c3c(C(=O)Nc4ccc(Cl)cc4)cc(C)nc32)cc1	53% (inactive)
CCC(=O)C1=C(c2ccccc2)N(C(=O)CC)n2c(nnc2-c2ccccc2)S1	-6% (active)
CCCCN(C)CCNC(=O)Cn1ncc2c([nH]c3ccccc32)c1=O	0% (active)
Cc1cccc(CNC(=O)c2cnc3c(-c4cccc(C)c4)c(C)nn3c2C)c1	-1% (active)
COc1cccc(OCc2nc3ccccc3n2Cc2ccccc2)c1	86% (inactive)
CCOC(=O)c1cc(S(=O)(=O)N2CCN(c3ccccc3OC)CC2)[nH]n1	124% (inactive)
COc1ccc(C(CC(=O)Nc2cc(Cl)c(OC)cc2OC)N2Cc3ccccc3C2=O)cc1 (centres undefined)	-3% (active)
COc1ccc(CNC(=O)c2cc(Nc3ccc(C)cc3C)nc3ccccc23)cc1	91% (inactive)
CCOC(=O)c1cnc2ccc(C)cc2c1Nc1ccc(OCc2ccccc2Cl)cc1	4% (active)
Cc1ccc(NC(=O)C2CCCN2S(=O)(=O)c2ccc3c(c2)CCCC(=O)N3)cc1Cl (centres undefined)	113% (inactive)
CCCCSc1ncnc2c1c(-c1ccccc1)cn2-c1cccc(F)c1	84% (inactive)
CCCCNC(=O)c1cc(-c2ccc(OC)cc2)nc2n[nH]c(-c3cccc([N+](=O)[O-])c3)c12	80% (inactive)
CCc1ccccc1NC(=O)N1CCN(C(=O)c2nsc3ccccc23)CC1	-1% (active)

Compound	survival
CC(=O)N1CCc2c(sc3c2c(=O)n(-c2ccccc2)c(=O)n3CC(=O)Nc2cccc(C)c2)C1	91% (inactive)
Cc1cccc(Cn2nc(C)n3c(cc4cc(C)ccc43)c2=O)c1	79% (inactive)
COc1ccc(S(=O)(=O)N/N=C(/C2CCCCC2)C(F)(F)F)cc1	111% (inactive)
O=C(c1cccn1-c1nnc(N2CCCCC2)s1)N1CCN(c2ccc(Cl)cc2)CC1	73% (inactive)
COCCCN1C(=O)c2[nH]nc(-c3ccccc3O)c2C1c1ccc(OC)cc1 (centres undefined)	85% (inactive)
COc1ccc(CCC(=O)NC2CC(=O)N(c3ccccc3)C2)cc1 (centres undefined)	131% (inactive)
COc1cc2nc(Nc3cccc(F)c3)nc(N)c2cc1OC	89% (inactive)
COc1cccc(NC(=O)N(Cc2c[nH]c3ccccc23)C2CCCCC2)c1	71% (inactive)
Cn1cc(S(=O)(=O)N2CCCCC2)cc1C(=O)NCc1ccc(Cl)cc1	88% (inactive)
c1ccc(C(c2cccs2)c2c[nH]c3ccccc23)cc1 (centres undefined)	17% (inactive)
Cc1nn(C)c(C)c1NC(=O)CSc1nccc(-c2ccc(Cl)cc2)n1	100% (inactive)
COc1cc(CN(C(=O)Nc2ccccc2)c2ccccn2)cc(OC)c1OC	86% (inactive)
Cc1nn(-c2ccccc2)c2sc(C(=O)Nc3ccccc3Br)cc12	7% (active)
COc1ccc(CNC(=O)c2cnc3cc(C)ccn3c2=O)cc1	85% (inactive)
Cc1cc(N2CCC(C(=O)N(CC(C)C)CC(C)C)CC2)n2nc(C)c(-c3ccc(Cl)cc3)c2n1	91% (inactive)
COc1ccc(Br)cc1CNC(=O)c1cc(=O)[nH]c2ccc(S(=O)(=O)N3CCCCC3C)cc12 (centres undefined)	105% (inactive)
CCOc1ccc(S(=O)(=O)c2c(C(=O)c3ccc(C)c(C)c3)cnc3ccccc23)cc1	80% (inactive)
Cc1c(C(=O)Nc2ccc(F)c(Cl)c2)oc2ccc(S(=O)(=O)N(C)C3CCCCC3)cc12	99% (inactive)
COC(=O)c1c(NC(=O)c2cc3nc(-c4ccc(OC)cc4)cc(C(F)(F)F)n3n2)sc2c1CCCC2	73% (inactive)
COc1ccc(C(CC(=O)Nc2ccc(C)c(C)c2)N2Cc3ccccc3C2=O)cc1OC (centres undefined)	66% (inactive)
O=C1c2[nH]nc(-c3ccccc3O)c2C(c2ccc(F)cc2)N1CCO (centres undefined)	81% (inactive)
O=C(CSc1n[nH]c(-c2ccccc2Cl)n1)NCCc1ccccc1	72% (inactive)
